LMNA splice mod – modulators of lamin A splicing; 200,000 compounds, 0.01% hits; HeLa LMNA splicing GFP/RFP minigene ratio, 48 h; Potency, µM (top dose mostly 46.1 µM), most hits filed as inhibitors; active = well fitted inhibition curve with a large enough effect in the signal ratio, with a control signal flat, not every such curve was filed as active; inconclusive = small, poorly fitted or top-dose-only effect, or effect the other way, or a change in a side signal; the % refers to the signal ratio
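S3 HeLa stable clones carrying a lamin A-EGFP splicing minigene plus DsRed2 were seeded at 600 cells/well in Opti-MEM with 2% FBS, pin-dosed and incubated 48 h at 37°C. Acumen cytometry (488 nm) gave the GFP/RFP total-intensity ratio.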
HTT cytoprotect – protects HTT-Q103 PC12 cells, measured by ATP | PC12 HTT-Q103 induced, cytoprotection, ATP luminescence, 40 h | Potency, µM (titrated, usually from 56.4 µM), most hits filed as activators | 230,000 compounds, 0.14% hits | AID 1471; also: nearly all actives have a fitted effect of over 45% in size
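Cells were plated at 1500 per well in phenol red-free DMEM with 5% equine and 5% calf serum. Tebufenozide (100 nM final) and compounds were added, then ATPlite reagent, and luminescence was read.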
ALDH1A1 inh – blocks purified human ALDH1A1 activity; 220,000 compounds, 7.3% hits; Purified ALDH1A1, NADH fluorescence, propionaldehyde substrate; Potency, µM (titrated, usually from 75.3 µM), usual class: inhibitors; AID 1030; P00352; active = well fitted inhibition curve with a large enough effect, not every such curve was filed as active; inconclusive = small, poorly fitted or top-dose-only effect, or another doubt; inactive = no such curve, though single readings can be large or run the other way
HttQ103 aggreg – inhibitors of mutant huntingtin aggregate formation in PC12 cells; PC12 HttQ103-GFP aggregates, Acumen cytometry, 40 h; Potency, µM (titrated, usually from 46.1 µM), usual class: inhibitors; 220,000 compounds, 1.1% hits; AID 1688; also: nearly all actives have a fitted effect of over 60% in size
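Huntingtin Q103 exon 1–GFP aggregates in induced PC12 cells (100 nM tebufenozide) were quantified by cytometry from lysates, with compounds dosed in titration.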
HPGD block – inhibitors of human 15-hydroxyprostaglandin dehydrogenase (HPGD) | P15428 | purified HPGD, NADH fluorescence kinetic, PGE2 substrate | Potency, µM, most hits filed as inhibitors | 150,000 compounds, 4.3% hits | AID 894; active = well fitted inhibition curve with a large enough effect, not every such curve was filed as active; inconclusive = small, poorly fitted or top-dose-only effect, or another doubt; inactive = no such curve, though single readings can be large or run the other way
Target sequence (P15428 whole entry, looked up): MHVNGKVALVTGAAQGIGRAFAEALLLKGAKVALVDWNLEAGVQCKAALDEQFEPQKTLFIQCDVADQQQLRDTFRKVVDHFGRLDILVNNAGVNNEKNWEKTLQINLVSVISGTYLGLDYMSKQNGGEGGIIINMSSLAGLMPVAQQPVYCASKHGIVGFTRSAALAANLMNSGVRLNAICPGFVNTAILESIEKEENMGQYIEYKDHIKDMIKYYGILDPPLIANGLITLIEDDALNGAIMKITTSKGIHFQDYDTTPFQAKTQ
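20 nM HPGD preincubated 15 min at room temperature with compound in 50 mM Tris-HCl pH 8, 0.01% Tween 20. Started with 1 mM NAD+ and 30 uM prostaglandin E2; NADH fluorescence (360/450 nm) read 5 times over 30-s intervals, last minus first.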
KinaseGlo FLuc – blocks Kinase-Glo luciferase, a counter-screen artifact. Q27757. Kinase-Glo luciferase, ATP luminescence, 8 min. Potency, µM (titrated, usually from 38.3 µM), actives largely listed as inhibitors. 200,000 compounds, 0.28% hits. AID 1379; also: nearly all actives have a fitted effect of over 60% in size
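Substrate mix (final 50 mM imidazole pH 7.2, 50 mM KCl, 7 mM MgCl2, 10 uM ATP, 0.01% Tween 20, 0.05% BSA) plus pin-tool compound, then Kinase-Glo detection mix; 8 min ambient, luminescence read.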
A number is an active result; n = inactive; u = inconclusive; x = not tested or not shown; [ ] = remark or other dose. Only some compounds are listed: those with a hit (about 9% of all), similar ones and a draw of the others. Unless noted, calls follow the shape of the dose curve; as a rule, active = well fitted curve in the direction sought with a large enough effect; inconclusive = small, poorly fitted or top-dose-only effect, or another doubt; inactive = no such curve, though single readings can be large; an effect the other way counts as inactive or inconclusive.

SMILES	LMNA splice mod	HTT cytoprotect	ALDH1A1 inh	HttQ103 aggreg	HPGD block	KinaseGlo FLuc
Cc1cccc(NC(=O)c2ccc([N+](=O)[O-])s2)c1C	u	n[10 µM]	0.89µM	n	n	n
O=C(NC(=S)NC(=O)c1ccccc1F)c1ccccc1F	n	n[10 µM]	2µM	n	13µM	n
CC(C)c1nnc(NC(=O)C2CCN(c3cnccn3)CC2)s1	n	n[1.9 µM]	32µM	n	n	n
CC(=O)CSCc1ccccn1	x	n[10 µM]	3.5µM	x	n	n[7.66 µM]
Cc1cc(C)n(-c2nc(-c3ccc(Cl)c(Cl)c3)cs2)n1	n	n	n	n	n	n
O=C(COC(=O)c1cn(-c2ccccc2)nc1-c1ccc(F)cc1)Nc1ncc(Cl)cc1Cl	n	n[10 µM]	n	n	n	n
O=C(NCc1ccco1)C1CC(c2ccc(F)cc2)=NO1 (centres undefined)	x	n[10 µM]	n	n[9.22 µM]	x	x
Cc1snc(SCC(=O)c2ccc([N+](=O)[O-])cc2)c1C#N	x	u	2.8µM	n	x	n
CC(=O)c1sc(NC(=O)COc2ccc(Cl)cc2Cl)nc1C	x	n	11.2µM	n[9.22 µM]	x	n
CCOc1ccc(C2Nc3ccccc3C(CC)(CC)O2)cc1 (centres undefined)	x	n	u	n	x	n
Nn1cnn(Cc2ccccc2)c1=S	n	n[10 µM]	25.1µM	n	20µM	n
COc1ccc(OC)c(NS(=O)(=O)c2ccc(NC(C)=O)cc2)c1	n	n	n	n	n	n
N#Cc1cccc(C#N)c1Oc1ccc(S(=O)(=O)Nc2ccccc2)cc1	x	n[10 µM]	x	n[9.22 µM]	x	x
Cc1ccc(S(=O)(=O)NNC(=S)Nc2ccc(Cl)cc2)cc1	x	n[10 µM]	x	n[9.22 µM]	x	x
COc1ccccc1N1CCN(c2ccc(-c3ccccc3)nn2)CC1	n	n	u	n	n	8.91µM
O=c1[nH]c2c(s1)C(c1ccc(O)cc1)C1C3CCC(C3)C1S2 (centres undefined)	n	n[10 µM]	11µM	n	u	n
Cc1ccc([N+](=O)[O-])cc1N/C=C/C(=O)c1ccco1	u	n	22µM	n	n	n
CC(C)N(C(=O)COC(=O)[C@@H]1CC(O)CN1S(=O)(=O)c1ccc(C(C)(C)C)cc1)C(C)C (some centres undefined)	n	n	8.9µM	n	x	n
FC(F)(F)c1cccc(NC(=S)NCc2ccccc2)c1	n	n	n	n	28µM	n
O=C(NNC(=O)c1ccc(SCC2CCCO2)c([N+](=O)[O-])c1)c1ccc(Cl)c([N+](=O)[O-])c1 (centres undefined)	n	n	n	n	n	n
COc1cc(SC)ccc1C(=O)NCc1ccccc1	n	n[10 µM]	u	n	25µM	n
CCOC(=O)/C(C#N)=C/c1cc(C)n(-c2ccc(Br)cc2)c1C	n	n[10 µM]	n	n	n	n
CCc1[nH]c(=S)c(C#N)c2c1CCCC2	n	x	u	n	20µM	n
CC(=O)NC1C(=O)N(Cc2ccccc2)c2ccc(Br)cc21 (centres undefined)	x	n[10 µM]	x	n[9.22 µM]	x	x
Cn1cc(C(=O)N/N=C/C(Br)=C\c2ccccc2)ccc1=O	u	n	u	n	n	n
SMILES	LMNA splice mod	HTT cytoprotect	ALDH1A1 inh	HttQ103 aggreg	HPGD block	KinaseGlo FLuc
COc1ccc2c(CSc3nnc(-c4cccnc4)n3-c3ccccc3F)cc(=O)oc2c1	n	n[10 µM]	u	n	n	n
COc1ccc(/C=N/NC(=O)Cc2cccs2)cc1	x	n[10 µM]	x	n[9.22 µM]	x	x
CC(C)CC(=O)NNC(=S)Nc1ccc(S(N)(=O)=O)cc1	x	n	11.2µM	n[9.22 µM]	x	n
O=C(NNC1=C(C(=O)C(F)(F)F)CCC1)c1ccccc1Cl	u	n	n	u	14.1µM	n
C/C(=N\NC(=O)C1(C)CC1(Br)Br)c1ccc([N+](=O)[O-])cc1 (centres undefined)	n	n	n	n	x	n
CCOC(=O)/C(C#N)=C/c1cc2ccccc2nc1N1CCOCC1	n	n[10 µM]	25µM	n	n	n
O=C1/C(=C/N(C(=O)c2ccco2)c2ccc(Br)cc2)Sc2ccccc21	n	n[10 µM]	u	n	32µM	n
Cc1ccccc1Nc1ncc(C#N)c(N)n1	x	n[10 µM]	x	n[9.22 µM]	x	x

Compound activity as filed in PubChem BioAssay.
